Here are results for eight compounds from PubChem BioAssay (Tox21).

A number with no mark means an inactive call. Inconclusive results are not listed. Activity calls are given as the source filed them. Unless noted, calls come from the whole dose curve.

Test [1] is described as follows: Nuclear factor erythroid 2-related factor 2/antioxidant responsive element (Nrf2/ARE) small molecule agonists: qHTS cell viability counter screen in human keratinocytes (AID 1919968; active = well fitted curve in the direction sought with a large enough effect in the repeat runs; an effect the other way counts as inactive or inconclusive; note: nearly all actives have a fitted effect of over 55% in size). The procedure, abridged: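 Measured as CellTiter-Fluor fluorescence, this readout tracks cytotoxicity in the same wells as the ARE-luciferase screen. HaCaT reporter cells (1,500/well) received compounds after a 5 h pre-incubation and were exposed for 23 h.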
(In qHTS, concentration-response curves come from the screen itself.)

Test [2] is described as follows: Nuclear factor erythroid 2-related factor 2/antioxidant responsive element (Nrf2/ARE) small molecule agonists: luciferase reporter gene qHTS assay in human keratinocytes (AID 1919969). Note: nearly all actives have a fitted effect of over 35% in size. In general terms: In a reporter assay the amount or activity of a reporter protein is the signal.
Test [3] deals with Gonadotropin-releasing hormone receptor (Homo sapiens) (UniProt P30968). The test can be described thus: Human gonadotropin-releasing hormone receptor (GnRHR) small molecule agonists, calcium flux assay in GnRHR-HEK293 cells (AID 1920063). Note: nearly all actives have a fitted effect of over 35% in size. The method in brief:
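Fluorescence kinetics (480 nm excitation, 540 nm emission; 3 min, 1 s steps) report calcium mobilisation in human GnRHR-HEK293 cells in agonist mode. Dye incubation: 1 h, 37 C.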
A general note: Calcium assays in cells follow changes in intracellular calcium, usually with a dye or a luminescent sensor.

Test [4] has as its target KiSS-1 receptor (Homo sapiens) (UniProt Q969F8). The experiment in a line: Human kisspeptin (KISS1R) small molecule agonists, calcium flux assay in KISS1R-HEK293 cells (AID 1920064; active = well fitted curve in the direction sought with a large enough effect in the repeat runs; an effect the other way counts as inactive or inconclusive). The method in brief:
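Measures KISS1R agonism through calcium-sensitive dye fluorescence in stably transfected HEK293 cells, read for 3 min after pin-tool compound delivery; 15-point titrations in triplicate.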

Test [5] can be described thus: G protein-coupled receptor (GPCR) small molecule agonists, calcium flux assay: HEK293 wild type cell line counter screen (AID 1920065). The procedure, abridged:
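Readout: fluorescence at 480 nm excitation/540 nm emission, sampled at 1 s intervals for 3 min. Cells had been cultured 18 h, then dye-loaded 1 h at 37 C before compound or ATP addition.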

The nature of test [6]: p53 small molecule agonists, cell-based qHTS assay with human liver microsomes (AID 1963577). The procedure, abridged:
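Fluorescence of the beta-lactamase reporter in p53RE-bla cells, detected with LiveBLAzer substrate (2 h, room temperature, dark), served as the read-out after 16 h compound exposure at 37 C with human liver microsomes and NADPH, each 0.5 mg/mL final.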

The nature of test [7]: p53 small molecule agonists, cell-based qHTS assay with rat liver microsomes (AID 1963578). The procedure, abridged: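 Cells carrying a p53 response element–beta-lactamase reporter were plated and rested 5 h, then dosed with compound in DMSO plus rat liver microsomes and NADPH, each at 0.5 mg/mL final. After 16 h at 37 C, LiveBLAzer substrate was added for 2 h.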
Test [8] can be described thus: p53 small molecule agonists, cell-based qHTS assay with human liver microsomes: qHTS cell viability counter screen (AID 1963579). Note: nearly all actives have a fitted effect of over 45% in size. The method in brief:
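Cytotoxicity counter screen: p53RE-bla, 4,000 cells/well; 5 h settle, 37 C/5% CO2; cpd + HLM 0.5 mg/mL + NADPH 0.5 mg/mL (final); 16 h, 37 C; CellTiter-Glo, 30 min RT, luminescence.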

Test [9] is described as follows: p53 small molecule agonists, cell-based qHTS assay with rat liver microsomes: qHTS cell viability counter screen (AID 1963580). Note: nearly all actives have a fitted effect of over 45% in size. The method in brief:
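HCT-116 p53RE-bla, 4,000 cells/well, 5 h pre-incubation; cpd + rat liver microsomes 0.5 mg/mL + NADPH 0.5 mg/mL (final); 16 h, 37 C; CellTiter-Glo, 30 min RT; luminescence.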

The nature of test [10]: p53 small molecule agonists, cell-based qHTS assay: qHTS cell viability counter screen (AID 1963581). Note: nearly all actives have a fitted effect of over 45% in size. The procedure, abridged: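 In the same plates used for the p53 bla reporter, HCT-116 cells given compounds for 16 h at 37 C received CellTiter-Glo; luminescence was recorded 30 min later at room temperature.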
The nature of test [11]: p53 small molecule agonists, cell-based qHTS assay (AID 1963582; active = well fitted activation curve with a large enough effect in the signal ratio in the repeat runs, not every such curve was filed as active; the % refers to the signal ratio). The method in brief: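 Compounds are pin-transferred in DMSO onto p53RE-bla cells and incubated 16 h at 37 C. The B/G FRET beta-lactamase substrate is then applied for 2 h at RT and fluorescence recorded.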
In test [12] the target is 5-hydroxytryptamine receptor 2A (Homo sapiens) (UniProt P28223). The experiment in a line: 5-hydroxytryptamine receptor 2A (HTR2A) small molecule antagonists, cell-based qHTS assay (AID 1963586). Note: nearly all actives have a fitted effect of over 45% in size. The method in brief: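 Antagonist-mode intracellular calcium assay: DOI (4 nM) added after 5 min compound pre-incubation at room temperature to dye-loaded HTR2A-CHO cells. Fluorescence followed for 3 min, sampled every second.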
Sequence of 5-hydroxytryptamine receptor 2A (Homo sapiens) (P28223 whole entry, looked up): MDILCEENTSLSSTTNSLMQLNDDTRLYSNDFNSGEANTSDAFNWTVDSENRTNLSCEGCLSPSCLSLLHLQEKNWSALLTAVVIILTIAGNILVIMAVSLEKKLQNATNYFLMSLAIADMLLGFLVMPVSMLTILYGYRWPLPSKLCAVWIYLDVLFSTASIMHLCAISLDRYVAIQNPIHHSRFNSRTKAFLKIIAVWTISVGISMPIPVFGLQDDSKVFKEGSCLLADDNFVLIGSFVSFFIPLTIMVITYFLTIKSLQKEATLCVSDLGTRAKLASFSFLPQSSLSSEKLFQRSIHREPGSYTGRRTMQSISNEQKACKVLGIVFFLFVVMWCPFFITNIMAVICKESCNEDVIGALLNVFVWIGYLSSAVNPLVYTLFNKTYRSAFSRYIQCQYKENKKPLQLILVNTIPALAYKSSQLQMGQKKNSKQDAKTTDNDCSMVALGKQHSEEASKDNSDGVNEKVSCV

For test [13] the target is unchanged. The test can be described thus: 5-hydroxytryptamine receptor 2A (HTR2A) small molecule agonists, cell-based qHTS assay (AID 1963587). Note: nearly all actives have a fitted effect of over 30% in size. The procedure, abridged:
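Kinetic calcium-flux fluorescence (2 min, 1 sec intervals) after compound addition in agonist mode. HTR2A-CHO cells were cultured 18 h, then dye-loaded 1 h at 37 C.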

Test [14] concerns the target Muscarinic acetylcholine receptor M1 (Homo sapiens) (UniProt P11229). The test can be described thus: Cholinergic receptor muscarinic 1 (CHRM1) small molecule antagonists, cell-based qHTS assay (AID 1963588). Note: nearly all actives have a fitted effect of over 40% in size. The method in brief:
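CHRM1-CHO calcium-flux assay, antagonist mode. Cells were seeded 18 h, dye-loaded 1 h at 37 C and given compound for 5 min at RT, then acetylcholine was added at 50nM. FDSS fluorescence was read 3 min; 15 concentrations, three runs.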

Test [15] has the same target. The experiment in a line: Cholinergic receptor muscarinic 1 (CHRM1) small molecule agonists, cell-based qHTS assay (AID 1963589). Note: nearly all actives have a fitted effect of over 35% in size. The procedure, abridged:
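Each compound was tested at 15 concentrations across three independent runs on dye-loaded CHO cells stably expressing human CHRM1, reading intracellular calcium fluorescence kinetically at 1 sec intervals.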

Test [16] in a line: cAMP Responsive Elements (CRE) small molecule agonists, cell-based qHTS assay (AID 1963590). The procedure, abridged:
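Cell line: CRE-bla HEK 293T; medium DMEM/10% dialyzed FBS/0.1 mM NEAA/1 mM pyruvate/25 mM HEPES; 3 h compound exposure; beta-lactamase FRET readout after 2 h substrate loading at RT.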

Test [17] has as its target Beta-2 adrenergic receptor (Homo sapiens) (UniProt P07550). The test can be described thus: Adrenergic beta2 receptor (ADRB2) small molecule antagonists, cell-based qHTS assay (AID 1963592). For activity change, negative = inhibition: series mostly up to about 92 µM. Note: nearly all actives have a fitted effect of over 50% in size. Note: potency is the fitted concentration of half-maximal effect. The procedure, abridged: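 Cells (CHO, stable ADRB2 overexpression) incubated 18-20hr at 37C; compounds added from DMSO; agonist mix (1nM isoproterenol, 100uM IBMX, 25uM Ro-20-1724) added; 0.5hr RT; d2-cAMP and anti-cAMP-cryptate added; 1hr RT; 665/615 nm read.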

Test [18] concerns the target D(2) dopamine receptor (Homo sapiens) (UniProt P14416). The test can be described thus: Dopamine D2 receptor (DRD2) small molecule agonists, cell-based qHTS assay (AID 1963594). Note: nearly all actives have a fitted effect of over 35% in size. The procedure, abridged: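 cAMP accumulation in DRD2-HEK293 cells measured by HTRF after 1 h detection; compounds added 10 min before NKH477 (200nM […]) forskolin-analogue stimulation, 30 min at room temperature, with Ro20-1724 present at 0.1 mM final.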

The target is the same in test [19]. The test can be described thus: Dopamine D2 receptor (DRD2) small molecule antagonists, cell-based qHTS assay (AID 1963595; active = well fitted inhibition curve with a large enough effect in the signal ratio in the repeat runs, with a control signal flat; the % refers to the signal ratio). The procedure, abridged: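 Cells were plated and grown for 24 h at 37 °C. Ro20-1724 (0.1 mM final) went in first, then compound for 10 min. NKH477 (200 nM) with quinpirole (12 nM) followed for 30 min at RT, then HTRF detection reagents for 1 h.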

Test [20] in a line: cAMP Responsive Elements (CRE) small molecule antagonists, cell-based qHTS assay (AID 1963591; active = well fitted inhibition curve with a large enough effect in the signal ratio in the repeat runs, not every such curve was filed as active; the % refers to the signal ratio). The method in brief: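 Inhibition of NKH477-driven (0.25 uM final) CRE-beta-lactamase signal in HEK293T cells, 3 h compound exposure at 37 °C, detected by FRET substrate fluorescence.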
% is set by controls: 0 for no effect and ±100 for the full control effect.

Sequence of KiSS-1 receptor (Homo sapiens) (Q969F8 whole entry, looked up): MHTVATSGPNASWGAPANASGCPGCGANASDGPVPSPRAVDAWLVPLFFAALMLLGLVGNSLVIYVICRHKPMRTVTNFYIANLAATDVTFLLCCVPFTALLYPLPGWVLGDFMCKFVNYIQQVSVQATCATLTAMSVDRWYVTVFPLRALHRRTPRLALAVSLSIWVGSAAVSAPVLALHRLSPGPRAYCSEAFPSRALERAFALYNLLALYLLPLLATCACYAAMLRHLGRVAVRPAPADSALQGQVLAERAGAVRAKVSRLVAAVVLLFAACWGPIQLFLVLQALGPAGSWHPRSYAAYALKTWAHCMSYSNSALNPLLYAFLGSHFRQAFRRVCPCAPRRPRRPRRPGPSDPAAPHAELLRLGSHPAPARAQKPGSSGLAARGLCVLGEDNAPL
Sequence of Beta-2 adrenergic receptor (Homo sapiens) (P07550 whole entry, looked up): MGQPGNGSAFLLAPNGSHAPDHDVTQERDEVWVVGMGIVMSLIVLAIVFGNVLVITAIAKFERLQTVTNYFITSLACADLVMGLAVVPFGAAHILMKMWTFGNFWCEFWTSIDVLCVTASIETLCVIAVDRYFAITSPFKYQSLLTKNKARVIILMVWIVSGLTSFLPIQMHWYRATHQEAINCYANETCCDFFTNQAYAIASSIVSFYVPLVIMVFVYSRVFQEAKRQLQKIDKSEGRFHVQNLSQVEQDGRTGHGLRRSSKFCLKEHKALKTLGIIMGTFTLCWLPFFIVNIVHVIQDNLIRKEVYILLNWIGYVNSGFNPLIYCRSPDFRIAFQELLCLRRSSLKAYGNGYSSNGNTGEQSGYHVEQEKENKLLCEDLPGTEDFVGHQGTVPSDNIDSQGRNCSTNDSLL
Sequence of D(2) dopamine receptor (Homo sapiens) (P14416 whole entry, looked up): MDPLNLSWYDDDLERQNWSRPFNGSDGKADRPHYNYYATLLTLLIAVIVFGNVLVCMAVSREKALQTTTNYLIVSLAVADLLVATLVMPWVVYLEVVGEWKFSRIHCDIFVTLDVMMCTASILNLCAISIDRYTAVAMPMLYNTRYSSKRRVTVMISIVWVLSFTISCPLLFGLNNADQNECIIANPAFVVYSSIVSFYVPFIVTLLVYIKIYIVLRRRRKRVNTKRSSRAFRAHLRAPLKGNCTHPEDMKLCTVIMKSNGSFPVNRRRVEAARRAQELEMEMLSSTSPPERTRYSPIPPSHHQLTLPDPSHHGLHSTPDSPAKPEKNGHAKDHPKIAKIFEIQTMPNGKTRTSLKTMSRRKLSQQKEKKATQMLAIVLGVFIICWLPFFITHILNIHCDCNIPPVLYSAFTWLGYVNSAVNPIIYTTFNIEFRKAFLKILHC
Sequence of Gonadotropin-releasing hormone receptor (Homo sapiens) (P30968 whole entry, looked up): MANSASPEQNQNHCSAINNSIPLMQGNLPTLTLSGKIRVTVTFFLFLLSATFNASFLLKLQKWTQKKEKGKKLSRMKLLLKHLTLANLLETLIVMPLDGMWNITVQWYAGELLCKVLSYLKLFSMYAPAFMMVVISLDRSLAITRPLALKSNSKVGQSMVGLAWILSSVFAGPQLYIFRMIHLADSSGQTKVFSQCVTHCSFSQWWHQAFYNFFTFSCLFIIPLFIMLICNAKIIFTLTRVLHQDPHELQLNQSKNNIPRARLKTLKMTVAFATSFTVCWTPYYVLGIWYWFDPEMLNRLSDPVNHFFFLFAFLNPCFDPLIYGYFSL
Sequence of Muscarinic acetylcholine receptor M1 (Homo sapiens) (P11229 whole entry, looked up): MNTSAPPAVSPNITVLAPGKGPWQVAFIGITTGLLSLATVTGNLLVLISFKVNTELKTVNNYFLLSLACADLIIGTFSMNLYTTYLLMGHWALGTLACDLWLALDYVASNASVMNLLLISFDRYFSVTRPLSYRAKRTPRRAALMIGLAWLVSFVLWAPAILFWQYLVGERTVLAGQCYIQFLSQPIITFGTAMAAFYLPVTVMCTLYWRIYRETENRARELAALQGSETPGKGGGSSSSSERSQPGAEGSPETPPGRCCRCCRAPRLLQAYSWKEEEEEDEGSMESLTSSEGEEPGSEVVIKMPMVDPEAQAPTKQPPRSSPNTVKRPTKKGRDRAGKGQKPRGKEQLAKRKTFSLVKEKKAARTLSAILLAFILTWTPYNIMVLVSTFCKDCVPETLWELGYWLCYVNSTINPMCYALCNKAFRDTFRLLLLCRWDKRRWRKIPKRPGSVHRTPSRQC

Take `CC(C)Nc1nc(N)nc(Cl)n1`: the Potency entry in test [1], in test [2], in [3], in test [6], in test [7] and in test [8] was “inactive” each time. The Potency result in test [9], in test [10], in [11], in [12], in test [13] and in [14] was “inactive” in each case. For the same compound, the Potency result in [15], in test [16], in [17], in test [18] and in test [19] was “inactive” each time. The result in test [4] and in test [5] was inactive.
As to `CCOC(=O)COc1ccc(C)cc1`, the Potency entry in test [1], in test [2], in [3], in [6], in [7] and in test [8] was “inactive” each time. Moreover, the Potency result in [9], in test [10], in [11], in test [12], in [13] and in test [14] was “inactive” each time. Moreover, the Potency result in [15] and in test [20] was “inactive” throughout. The outcome in test [4] and in test [5] was inactive.
Consider `O=C(Nc1cccc(C2=NCCN2)c1)Nc1cccc(C2=NCCN2)c1`, for which the activity change, negative = cytotoxicity in test [1] was 19.9% [at 19 µM]; in test [8] it was 1.91% [at 13.5 µM]; in test [9], 0.748% [at 13.5 µM]; in test [10], -8.13% [at 13.5 µM]. In test [2], the activity, positive = activation is -4.28% [at 19 µM]. The activity change in test [3] is -0.181% [at 11.8 µM, stronger effect = higher value]. Further, the activation in test [4] is -0.538% [at 15.8 µM]; in test [5], 2.04% [at 11.8 µM]; in [6], -0.295% [at 13.5 µM]; in test [7], -1.12% [at 13.6 µM]; in test [11] it was 1.58% [at 13.5 µM]; in test [13] it was 1.02% [at 15.9 µM]. Besides, the activation was -0.0869% [at 15.8 µM] in [15], -0.37% [at 19 µM] in test [16] and -15.4% [at 19 µM] in [18]. The activity, negative = inhibition in test [12] was -37.2% [at 12.7 µM]; in test [14], -4.67% [at 12.6 µM]. Besides, the activity change, negative = inhibition in test [20] is -6.62% [at 18.9 µM]; in [19], -4.58% [at 18.9 µM].
Regarding `CC(CN(C)C)C(C)(O)Cc1ccc(Cl)cc1` (configuration not stated), the Potency result in [1], in test [2], in test [3], in [6], in test [7] and in test [8] was “inactive” each time. Besides, the Potency result in [9], in [10], in test [11], in test [12], in test [13] and in test [14] was “inactive” throughout. Moreover, the Potency result in [15], in [20], in [17], in test [18] and in [19] was “inactive” throughout. The result in [4] and in test [5] was inactive.
For `CN1C(=O)c2ccc([N+](=O)[O-])cc2C1=O`, the Potency result in test [1], in test [2], in [3], in test [6], in test [7] and in test [8] was “inactive” in each case. For the same compound, the Potency entry in [9], in [10], in test [11], in [12], in [13] and in test [14] was “inactive” throughout. The Potency result in test [15], in [16], in test [17] and in test [19] was “inactive” throughout. Further, the outcome in test [4] and in test [5] was inactive.
Consider `NC(=O)CC[C@@H](N)C(=O)O`, for which the Potency entry in test [1], in test [2], in test [3], in test [6], in test [7] and in [8] was “inactive” each time. Further, the Potency entry in [9], in test [10], in test [11], in test [12], in [13] and in test [14] was “inactive” each time. Also, the Potency entry in test [15], in [16], in test [17], in [18] and in test [19] was “inactive” throughout. Besides, the result in test [4] and in test [5] was inactive.
As for `Cc1ncc(CO)c(C=O)c1O`, the Potency entry in [1], in test [2], in test [3], in [6], in [7] and in test [8] was “inactive” in each case. Moreover, the Potency result in [9], in test [10], in test [11], in test [12], in test [13] and in test [14] was “inactive” in each case. The Potency entry in test [15], in test [16], in [17], in test [18] and in test [19] was “inactive” each time. Also, the result in test [4] and in test [5] was inactive.
As for `COc1cc2c(cc1OC)C(=O)C(CC1CCN(Cc3ccccc3)CC1)C2` (configuration not stated), the Potency entry in test [1], in test [2], in test [3], in [6], in test [7] and in test [8] was “inactive” each time. In addition, the Potency entry in test [9], in test [10], in [11], in test [12], in test [13] and in test [14] was “inactive” in each case. Moreover, the Potency entry in test [15], in test [16] and in [18] was “inactive” throughout. Also, the outcome in [4] and in test [5] was inactive. The Potency in test [17] is 18.8 µM (active).
